# Screening results (PubChem)
# Hits are enriched below; roughly 2.4% of the tested compounds scored in any of these assays.
# D2 antagonist: HTS Assay for Allosteric Antagonists of the Human D2 Dopamine Receptor: Primary Screen for Antagonists; D(2) dopamine receptor (Homo sapiens), P14416; inhibition, % at 10 µM; HEK293 TREx D2 cells, calcium flux, dopamine EC80; 340,000 tested, 2% active; in the data active = inhibition above about 30%; inactive = below that, where a call was filed; also: 0% is about no effect
# Target sequence (P14416 whole entry, looked up): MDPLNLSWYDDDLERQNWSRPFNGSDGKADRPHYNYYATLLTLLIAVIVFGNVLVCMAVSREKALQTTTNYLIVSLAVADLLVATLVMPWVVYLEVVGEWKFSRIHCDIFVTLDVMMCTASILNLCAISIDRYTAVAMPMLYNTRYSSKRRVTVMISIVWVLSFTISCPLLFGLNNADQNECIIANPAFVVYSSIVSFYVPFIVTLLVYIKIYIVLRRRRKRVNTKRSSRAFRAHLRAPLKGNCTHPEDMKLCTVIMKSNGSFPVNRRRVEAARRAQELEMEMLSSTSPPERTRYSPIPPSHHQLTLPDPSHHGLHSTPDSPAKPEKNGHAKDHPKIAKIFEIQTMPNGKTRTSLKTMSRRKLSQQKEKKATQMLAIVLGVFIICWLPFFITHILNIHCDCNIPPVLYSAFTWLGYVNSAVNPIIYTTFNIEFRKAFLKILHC
#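 Inhibition of EC80 dopamine-driven calcium flux, recorded kinetically, defines activity here; cells are a tetracycline-induced HEK293 T-REx line expressing force-coupled D2.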
# D2 ag-1: HTS Assay for Allosteric Agonists of the Human D2 Dopamine Receptor: Primary Screen for Agonists | D(2) dopamine receptor (Homo sapiens), P14416 | HEK293 T-REx D2 cells, calcium flux agonist mode | activation, % at 2 µM | 340,000 tested, 0.53% active | AID 485358, 2010;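 active = activation over 3 SD above normal in the single-dose calcium agonist read, cut at about 30% in these data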; also: 0% is about no effect
#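 Tetracycline-induced HEK293 T-REx cells with force-coupled D2 receptor, plated overnight at 30 C, loaded with no-wash calcium dye. After a 10 s baseline, compound was pin-added and calcium flux read kinetically for 180 s; calcium rises flagged agonists.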
# D2 PAM-1: HTS Assay for Positive Allosteric Modulators of the Human D2 Dopamine Receptor: Primary Screen for Potentiators; potentiation, % at 10 µM; HEK293 T-REx D2, calcium flux, EC20 dopamine potentiation; AID 485347, 2010; 340,000 tested, 0.34% active;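 active = potentiation over 3 SD above the plate norm, cut at about 30% in these data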; also: 0% is about no effect
#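 Calcium flux readout, no-wash dye, 1 read/s. Inducible HEK293 Trex D2 line, overnight 30 C. Compound alone 180 s (agonist flags), then EC20 dopamine, another 180 s to score potentiation.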
# D2 PAM-2: Beta-Arrestin HTS for Positive Allosteric Modulators of the Human D2 Dopamine Receptor: Potentiators; 360,000 tested, 0.23% active; DiscoveRx D2 beta-arrestin cells, luminescence, 90 min; 100% = 57 uM dopamine signal; AID 624464, 2012; potentiation, % (concentration not given with the values); in the data active = potentiation above about 50%; inconclusive = mostly about 30% to 49%
#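 PathHunter beta-arrestin assay in DiscoveRx D2 cells. Compounds were added with an EC20 of dopamine (50 nM final) for 90 min at 37 deg C. Luminescence was read 1 h after detection reagent, with 57 uM dopamine as the EC100 control.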
# D2 ag-2: Beta-Arrestin HTS for Positive Allosteric Modulators of the Human D2 Dopamine Receptor: Agonists; D(2) dopamine receptor (Homo sapiens), P14416; DiscoveRx PathHunter D2 beta-arrestin, luminescence, 90 min; 100% = 57 uM dopamine signal; activation, % (concentration not given with the values); 360,000 tested, 0.084% active; in the data active = activation above about 40%; inconclusive = between about 15% and that limit
#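 Agonist mode: compounds alone added to overnight-plated D2 PathHunter cells for 90 min at 37 C, with 57 uM final dopamine (EC100) defining full response. Beta-arrestin recruitment detected by chemiluminescent reagent, read after 1 h at ambient temperature.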
# * = called active by the depositor; u = inconclusive; x = no result given; ! = not active in a repeat.
SMILES,D2 antagonist,D2 ag-1,D2 PAM-1,D2 PAM-2,D2 ag-2
CN(C)C(CNC(=O)c1ccc(C(=O)c2ccccc2)cc1)c1ccccc1 (stereo not given),-9,0,-18,-13,-6
CC(O)C(O)C(O)C(O)C1NCCS1 (stereo not given),79*,0,-5,-10,-2
CCc1ccc(CNc2ccc(N3CCN(C(C)=O)CC3)cc2)cc1,-2,0,8,81*,12
O=C1COc2ccc(C(=O)COC(=O)c3ccc([N+](=O)[O-])cc3Cl)cc2N1,3,1,-13,51*,u
CCC(=O)Nc1cc(C(=O)NCC2CCCN2CC)c(OC)cc1N(C)C (stereo not given),73*,1,-21,-21,0
Cc1ccc(N2C(=O)CSC23C(=O)N(CC(=O)Nc2ccc(C)cc2C)c2ccccc23)cc1 (stereo not given),x,0,x,x,x
CCn1c(=O)c(CCC(=O)NCCN2CCOCC2)c(C)c2c(C)nn(-c3ccccc3)c21,1,-1,15,-10,0
O=C(CN1C(=O)NC2(CCCC2)C1=O)OCc1ccc(Cl)c(Cl)c1,4,0,16,-19,-4
CNC(C)C(=O)NC(C(=O)N1CCCC1C(=O)NC1CCCc2ccccc21)C(C)C (stereo not given),-31,-1,-2,-7,1
Cc1c(NS(=O)(=O)c2ccc(NCCN3CCOCC3)c([N+](=O)[O-])c2)c(=O)n(-c2ccccc2)n1C,6,-1,31*,-9,3
O=C(O)CC1(CC(=O)N2CCC(C(=O)O)CC2)CCCC1,12,1,7,-2,-3
Cn1c(/C(C#N)=C/c2ccccc2Br)nc2ccccc21,x,-2,-20,x,x
COc1ccccc1CNC(=O)c1cc(S(=O)(=O)N2CCCC2)cn1C,37*,0,-1,2,0
CN(Cc1ccco1)C(=O)Cn1cc(S(=O)(=O)N2CCCC2)c(S(=O)(=O)N2CCCC2)c1,10,1,6,5,-1
CCOC(=O)n1c(O)c(N=NC(N)=S)c2cc(C)ccc21,-10,2,-3,-8,1
CC(=O)Oc1c(Br)cc(N(C(C)=O)S(=O)(=O)c2ccccc2)c2ccccc12,33*,-3,11,-1,u
Cc1ccc(NC(=S)N(CCN(C)C)C(C)c2cccnc2)c(C)c1 (stereo not given),-5,-1,32*,-6,-2
COc1ccc(N(CC(=O)Nc2ccc3c(c2)OCO3)S(=O)(=O)c2ccc(C)cc2)cc1OC,54*,1,-28,-12,-1
CCc1nc2n(n1)C(O)c1cc([N+](=O)[O-])ccc1S2 (stereo not given),1,1,1,5,1
CC(C)OCCCNC(=O)c1ccc(CN2CCc3ccccc3C2)cc1,44*,0,-21,-25,-6
O=C(Nc1cccc(Cl)c1)N1Cc2ccccc2Oc2ncccc21,x,-1,15,x,x
Cc1cccc(N2CCN(C(=O)CNC(=O)c3ccccc3)CC2)c1C,33*,-1,13,-6,0
CCCOc1ccc(-c2c(C(=O)N/N=C/c3cccs3)nnn2-c2nonc2N)cc1,19,0,49*,4,1
O=C(CCn1cnnn1)Nc1ccc(F)cc1,32*,2,-4,-2,-4
CC(C)OCCCNC(=O)Cc1ccc(F)cc1,57*,1,-20,-3,-1
SMILES,D2 antagonist,D2 ag-1,D2 PAM-1,D2 PAM-2,D2 ag-2
COc1cc(CN(C)CCc2ccccc2)ccc1OCc1ccccc1,36*,18,-11,-19,1
COc1cccc(OCC(=O)NCCS(=O)(=O)N2CCN(c3ccccc3F)CC2)c1,x,15,-5,x,x
CCOc1ccc(N(CC(=O)NC(C)CC)S(C)(=O)=O)cc1 (stereo not given),38*,2,-3,-21,-3
COc1cc(C(=O)ON=C2C3CC4CC(C3)CC2C4)cc(OC)c1OC,-16,-1,3,18,45*
Cc1cccc(-n2nc(C)c(C(=O)Nc3cc(C)ccc3C)c2-n2cccc2)c1,x,0,-3,x,x
COc1ccc(CN([C@H](CO)CC(C)C)S(=O)(=O)N(Cc2ccccc2)[C@H](CO)CC(C)C)cc1,x,x,x,-7,1
CN1CCN(C(CNC(=O)c2ccccc2)c2ccc3c(c2)OCO3)CC1 (stereo not given),x,0,3,x,x
COCCn1c(C)cc(C(=O)COC(=O)c2ccc[nH]c2=O)c1C,62*,0,4,4,0
CC(=O)N1CCN(C(=S)c2ccc([N+](=O)[O-])cc2)CC1,48*,0,-16,1,-5
O=C(NC(=S)Nc1nc2c(s1)CCCC2)c1ccccc1,35*,4,-18,-17,-2
O=C(O)CC(NC(=O)Cc1ccc(Cl)cc1)c1ccco1 (stereo not given),-10,-1,39*,-2,-2
Cc1ccc(C(=O)NCC(c2ccco2)N2CCCCC2)s1 (stereo not given),36*,0,-14,-30,-1
O=C(Cc1ccccc1)NC1CC(=O)N(c2ccc3c(c2)OCCO3)C1 (stereo not given),x,1,7,x,x
O=C(CN1C(=O)COc2ccc(S(=O)(=O)N3CCOCC3)cc21)Nc1ccc(F)c(Cl)c1,x,0,-1,x,x
Cc1cc([N+](=O)[O-])ccc1P(=O)(O)c1ccc([N+](=O)[O-])cc1C,x,x,x,-10,-4
O=C(COC(=O)/C=C/c1ccc(Cl)cc1)NC(=O)NCc1ccccc1,44*,1,1,-11,5
CC1CCN(CCCCOc2ccc([N+](=O)[O-])cc2)CC1,2,0,-19,-16,-1
CCOC(=O)N1CCC(NCCNC(=O)c2ccc(F)c(F)c2)CC1,59*,20,-16,-23,2
CCCCC1=CC2=C(c3ccco3)C(=O)C(C)(OC(=O)c3ccc(OC)cc3)C(=O)C2=CN1Cc1ccccc1 (stereo not given),5,0,-7,10,3
COc1ccc(NC(=O)c2ccc(OCC3CCCO3)cc2)cc1Cl (stereo not given),47*,1,-4,25,8
CC(NC(=O)Cc1ccc(F)cc1)C(c1cccs1)N1CCN(C)CC1 (stereo not given),-1,0,50*,3,-1
CC1CCN(c2nn3c(=O)c(C(=O)NCCCOC(C)C)cnc3s2)CC1,x,-1,-1,x,x
COc1cc(-c2onc3ccc(Br)cc23)cc(OC)c1OC,-8,0,-1,59*,u
Cc1ccc(Cl)cc1N1CCN(C(=O)c2ccc3c(c2)N(Cc2ccc(F)cc2)CCS3)CC1,x,-1,7,x,x
